Values without a mark were called inactive. The source made the active and inactive calls.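 Rule for the calls: active = fold change shows a rise in VEGF expression relative to GAPDH, above the control level; inconclusive = expression about equal to the control; inactive = no rise in relative expression.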
Assay: qHTS Assay for Agonists of the Relaxin Receptor RXFP1: VEGF expression
Settings: THP1 cells, VEGF mRNA qRT-PCR, 2 h; hits give high values
Source text: The relaxin hormone is involved in the variety of biological functions in normal tissues and diseases. The role of relaxin is well-established in female reproduction and parturition, mammary gland and endometrial development, maintenance of myometrial quiescence during pregnancy. Relaxin signaling through its G protein-coupled receptor (GPCR) RXFP1 results in ECM remodeling through regulation of collagen deposition, cell invasiveness, proliferation and overall tissue homeostasis. […] Recombinant human relaxin (rhRlx) is currently being tested in clinical trials as a protective agent in congestive heart failure, in treating severe preeclampsia, and as an anti-fibrotic agent in systemic sclerosis.
Upon relaxin binding RXFP1 activation leads to the activation of adenylate cyclase (AC) via Gs. cAMP will activate PKA, which phosphorylates many signaling proteins. Thus, detection of cAMP increase is an easy and reliable indication of relaxin receptor activation. To screen for agonists of the relaxin receptor, a HEK293T cell line stably transfected with RXFP1 was used. RXFP1 activation was assayed by changes in cAMP levels as detected with a time-resolved fluorescence energy transfer (TR-FRET) cAMP detection kit.
After the primary screen and SAR work, a probe and its analogs were tested in this selectivity assay. THP1 cells (human acute monocytic leukemia cell line) were used to analyze the stimulation of VEGF gene expression after treatment with relaxin or compounds. The VEGF stimulation in these cultured […] cells is a well-established property of relaxin.
NIH Chemical Genomics Center [NCGC]
NIH Molecular Libraries Probe Production Centers Network [MLPCN]
Assay Submitter (PI): Alexander Agoulnik
400,000 THP1 cells (0.4 mL at 1x10^6 cells/mL) in test media (RPMI-1640 without phenol red, 0.5% FBS, 1x Pen/Strep, 0.05 mM of 2-mercaptoethanol) were seeded in each well on a 24-well plate. After 24 hours incubation at 37 degrees C, 5% CO2, relaxin or compounds were added for 2 hours. The cells were harvested and RNA was extracted by the Trizol (Invitrogen, Carlsbad, CA) method according to manufacturers' instructions. cDNA was synthesized by using Verso cDNA kit (Thermo Scientific, Waltham, MA) according to manufacturer's protocol. Quantitative real time RT-PCR for VEGF and GAPDH gene expression was done using a Roche LightCycler 480 (Roche Diagnostics, Indianapolis, IN) with the appropriate set of primers and probes spanning different exons. The relative fold change in VEGF mRNA level was calculated by the comparative Ct (2- Ct) method using GAPDH expression for normalization of RNA.

**Q.** Which fold change does the source give for `CCCCOc1ccccc1C(=O)Nc1ccccc1C(=O)Nc1cccc(S(=O)(=O)C(F)(F)F)c1` here?
**A.** The fold change was 1.57 (active).

**Q.** Which fold change does the source give for `CCOc1ccccc1C(=O)Nc1ccccc1C(=O)Nc1cccc(C(F)(F)F)c1` here?
**A.** Its fold change is 1.93 (active).

**Q.** For `COc1ccccc1C(=O)Nc1ccccc1C(=O)Nc1cccc(SC(F)(F)F)c1`, which fold change is on record?
**A.** Its fold change is 1.15 (active).

**Q.** For `O=C(O)c1cc(-c2ccccc2)nn1CC1CC(c2cccnc2)=NO1` (centres undefined), which fold change is on record?
**A.** The fold change was 1.01.

**Q.** Which fold change does the source give for `O=C(Nc1cccc(S(=O)(=O)C(F)(F)F)c1)c1ccccc1NC(=O)c1ccccc1OCC(F)(F)F` here?
**A.** The fold change was 1.24 (active).

**Q.** Which fold change does the source give for `CCCOc1ccccc1C(=O)Nc1ccccc1C(=O)Nc1cccc(S(=O)(=O)C(F)(F)F)c1` here?
**A.** Its fold change is 1.53 (active).

**Q.** Which fold change does the source give for `CC(C)Oc1ccccc1C(=O)Nc1ccccc1C(=O)Nc1cccc(S(=O)(=O)C(F)(F)F)c1` here?
**A.** Its fold change is 2.79 (active).

**Q.** With `COc1ccccc1C(=O)Nc1ccccc1C(=O)Nc1cccc(S(=O)(=O)C(F)(F)F)c1` as the compound, how does the fold change read?
**A.** The fold change was 1.41 (active).

**Q.** Which fold change does the source give for `CCOc1ccccc1C(=O)Nc1ccccc1C(=O)Nc1cccc(S(=O)(=O)C(F)(F)F)c1` here?
**A.** The fold change was 2.33 (active).
